In PubChem BioAssay AID624300 (Southern Research Specialized Biocontainment Screening …, 2012):
Screen size: about 2,400 compounds; about 360 (15%) were called active. A selection follows. Potency and affinity values are given separately. Values without a mark were called inactive.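 The calls were made as follows: active = viability falls under 70% at one or more tested concentrations, taken as toxicity; inactive = viability stays over 70% at every dose.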

Assay: viability loss in HeLa cells – cytotoxicity control for MgcRacGAP inhibitor project, dose response (AID 624300);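 also: 100% = median of untreated control wells on the same plate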
Settings: CellTiter-Glo luminescence, 24 h; series mostly up to 100 µM; viability: at the top concentration

Compound	viability [%]
CCOc1cc(/C=N/NC(=O)c2ccccc2-n2cccc2)ccc1O	114
Nc1ccc2nc(-c3cccnc3)[nH]c2c1	92.3
Nc1ccc2nc(-c3ccc(Cl)cc3)[nH]c2c1	83.3
COc1cc(CNC2CCCCC2OC)cc(OC)c1 (centres undefined)	100
COc1ccc2c3c(cccc13)N(C)N=C2C	85.7
Cc1cccc(N2CCC(N=CN(C)C)=N2)c1	84.3
CCOC(=O)N/N=C/c1ccc(N(CC)CC)cc1O	107
O=C(CCC(=O)Nc1ccc(F)cc1)N/N=C/c1ccc(O)cc1	99.1
Cc1cc(N2CCCC2)ccc1NC(=O)CN1C(=O)NC2(CCCCC2)C1=O	98.7
COc1cc(CN(C)CCc2ccccn2)cc(OC)c1OC	101
COc1ccc(CN(C)CCc2ccccn2)cc1OC	99
COc1cc(/C(C)=N/N2CCN(Cc3ccc(C)cc3)CC2)ccc1O	89.5
O=C(CN1CCN(S(=O)(=O)c2ccccc2F)CC1)N1CCc2ccccc2C1	95.5
O=c1c2sc3ccccc3c2[nH]c(=S)n1CCN1CCOCC1	96.8
O=C(O)CCCn1c(=S)[nH]c2c(sc3ccc([N+](=O)[O-])cc32)c1=O	90.5
COc1cc(/C=N/NC(=O)c2cnccn2)ccc1O	98.5
CC1CN(CCCCN2C(=O)c3ccccc3C2=O)CC(C)O1 (centres undefined)	102
CCCCN(CC)CCNC(=O)CCC(=O)Nc1ccc2nc(N3CCN(C)CC3)cc(C)c2c1	107
CCCCN(CCCC)CCNC(=O)CSCc1ccc(C)cc1	93
CC1(C)Nc2cccc3cccc(c23)N1	104

Compound	viability [%]
COc1ccc(Br)cc1CN1CCC(N2CCCC2)CC1	112
CCOc1ccc(NCc2cccn2-c2nnc(N3CCC(C(=O)NCCCN4CCCCC4)CC3)s2)cc1	93.5
CC(/C=C/c1ccc(O)cc1)=N/O	107
COc1ccc(NC2CCCN(C(=O)CSc3ccccc3)C2)cc1OC (centres undefined)	97.7
Cc1ccc(/C=C2/C(=O)c3ccc(C(=O)O)cc3C2=O)o1	95.9
CC1(C)OC(=O)C(=Cc2ccc(-c3ccc(S(N)(=O)=O)cc3)o2)C(=O)O1	99.5
Cc1ccc(/C=C2/C(=O)ON=C2c2ccccc2)o1	83.9
O=S(=O)(O)c1cc(O)c2cc(Nc3ccccc3)ccc2c1	101
Nc1ccccc1Nc1cccc(C(F)(F)F)c1	96.2
CCOC(=O)c1[nH]c2ccc(C)cc2c1N	80.9
COc1cc(/C=C/C(=O)OCc2cn3cc(Cl)ccc3n2)ccc1O	113
Cc1oc(-c2ccccc2)cc1C(=O)Nc1ccc(N(C)C)cc1	101
O=C(O)c1ccccc1C(=O)Nc1ccc(Nc2ccccc2)cc1	80.3
O=C(Nc1ccc(Nc2ccccc2)cc1)C1CC1	98.6
CC(=O)Nc1ccc(Nc2ccccc2)cc1	98.2
CCN1CCN(c2ccc(N=Cc3ccc(O)cc3O)cc2)CC1	99
Cc1ccc(C)c(OCCCCN2CCCCC2)c1	92
CCOc1cc(/C=C/c2cccc[n+]2C)ccc1O	103
c1csc(CNc2ccc3c(c2)OCCO3)c1	96.3
Cc1ccc(S(=O)(=O)Oc2ccc(/C=C3\C(=N)N4N=C(S(C)(=O)=O)SC4=NC3=O)cc2)cc1	106

Compound	viability [%]
CCN(CC(=O)NCc1ccc(F)cc1)C(=O)CN1CCN(c2ccc(OC)cc2)CC1	104
O=C(CNCC1CCCO1)Nc1ccc(N2CCCCCC2)cc1 (centres undefined)	95.6
Cc1ccccc1N1C(S)=C(C#N)C(=O)NC1c1cccs1 (centres undefined)	98.3
Cc1ncc(CO)c(/C=N/Nc2ccc(C(F)(F)F)cn2)c1O	96.6
CCOc1cc(/C=N/NC(=O)CCCC(=O)NC2CCCCC2)ccc1O	103
COc1cc(/C=C/C(=O)OCC(=O)N2CCN(S(=O)(=O)c3ccc(C)cc3C)CC2)ccc1O	87.1
CCN(CC)CCC(=O)N1C/C(=C/c2ccccc2)C(=O)/C(=C\c2ccccc2)C1	87.1
CCOc1cc(/C=C2\CN(CC)C/C(=C\c3ccc(O)c(OCC)c3)C2=O)ccc1O	83.4
CC(C)c1ccc(CNc2ccc(N3CCOCC3)cc2)cc1	91.4
CC1CCN(S(=O)(=O)c2ccc3c(c2)C(Cl)(Cl)C(=O)N3)CC1	94
CCOc1cc(/C=C2\CN(C)C/C(=C\c3ccc(O)c(OCC)c3)C2=O)ccc1O	99
CCOc1cc(CNc2ccc3[nH]c(=O)[nH]c3c2)ccc1OCC(=O)NC(C)(C)C	103
O=C1CSC(=Nc2ccc(O)cc2)N1	119
CCN(CC)S(=O)(=O)c1cccc(-c2n[nH]c(=S)n2/N=C/c2ccc(C(=O)OC)cc2)c1	90.5
c1cc2c(cc1NC1CCCCCC1)OCO2	109
CC(=O)N1CCC(=NNC(=O)c2cc3ccccc3cc2O)CC1	102
C/C(=N\Nc1ccc([N+](=O)[O-])cc1)c1ccc(N)cc1	93.4
COc1cccc(NC2=C(C#N)C(=O)NC(c3cccc(OC)c3O)S2)c1 (centres undefined)	99.7
COc1ccc(NCc2cc(=O)[nH]c3ccccc23)cc1	98.2
